Measured values as given in publication PMC4336329 (PLoS ONE, 2015).
The campaign covered roughly 310,000 compounds. About 14,000 (4.5%) showed an effect of 50% or more. Effects have a minus sign here. The full list was thinned out, with strong results kept by preference.

molecular target: human ether-à-go-go-related gene (hERG) potassium channel (human, UniProt Q12809); assay: primary screen, population patch clamp on CHO cells stably expressing hERG; higher = less effect of the substance
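Note: peak tail current of the secondary pulse compared with the same well before compound.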

Sequence of human ether-à-go-go-related gene (hERG) potassium channel (Q12809 whole entry, looked up): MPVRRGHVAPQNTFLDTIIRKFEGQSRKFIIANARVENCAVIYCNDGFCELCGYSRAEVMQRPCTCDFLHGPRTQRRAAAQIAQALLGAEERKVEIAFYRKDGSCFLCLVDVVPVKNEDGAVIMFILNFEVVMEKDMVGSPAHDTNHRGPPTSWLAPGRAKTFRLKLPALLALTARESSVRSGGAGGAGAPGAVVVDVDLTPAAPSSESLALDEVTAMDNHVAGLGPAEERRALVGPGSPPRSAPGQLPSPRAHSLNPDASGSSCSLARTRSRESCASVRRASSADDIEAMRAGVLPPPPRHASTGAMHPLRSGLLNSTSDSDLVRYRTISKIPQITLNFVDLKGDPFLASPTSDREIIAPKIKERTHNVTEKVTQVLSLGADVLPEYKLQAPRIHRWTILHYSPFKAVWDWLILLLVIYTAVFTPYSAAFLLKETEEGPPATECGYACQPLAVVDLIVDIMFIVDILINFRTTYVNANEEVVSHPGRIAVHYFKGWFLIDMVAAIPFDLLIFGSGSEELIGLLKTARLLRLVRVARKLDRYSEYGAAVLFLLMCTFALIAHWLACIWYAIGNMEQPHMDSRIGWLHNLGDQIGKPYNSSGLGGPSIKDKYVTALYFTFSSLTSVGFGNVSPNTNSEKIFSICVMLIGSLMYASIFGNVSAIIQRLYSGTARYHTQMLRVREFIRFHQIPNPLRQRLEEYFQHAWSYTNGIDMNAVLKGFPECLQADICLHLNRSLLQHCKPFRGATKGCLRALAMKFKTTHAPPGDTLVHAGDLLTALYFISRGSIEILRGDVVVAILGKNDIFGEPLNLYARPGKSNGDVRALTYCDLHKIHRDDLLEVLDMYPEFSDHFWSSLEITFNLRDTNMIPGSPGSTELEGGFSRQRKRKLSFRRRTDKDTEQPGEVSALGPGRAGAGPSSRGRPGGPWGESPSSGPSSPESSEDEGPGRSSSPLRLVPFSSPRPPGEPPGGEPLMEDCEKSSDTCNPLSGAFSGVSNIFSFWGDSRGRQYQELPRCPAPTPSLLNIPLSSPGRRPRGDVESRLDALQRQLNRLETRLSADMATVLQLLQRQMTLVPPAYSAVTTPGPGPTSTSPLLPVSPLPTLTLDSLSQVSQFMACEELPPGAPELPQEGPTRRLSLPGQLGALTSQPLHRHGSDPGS

Row | Structure (SMILES) | hERG current change (%, negative = inhibition) at 10uM
1 | O=C(c1ccco1)N1CCN(S(=O)(=O)c2ccc(Cl)cc2)CC1 | 2.47%
2 | O=S(=O)(NCCc1cn2ccccc2n1)c1ccc(-c2ccccc2)cc1 | -62%
3 | CNC(=O)/C(=C/c1ccc2c(c1)OCO2)NC(=O)c1ccc(Br)cc1 | -63.4%
4 | COC(=O)C1=NN(c2cccc(C)c2)C2C(=O)N(c3ccccc3OC)C(=O)C12 (stereo not shown) | -4.79%
5 | c1ccc2c(N3CCCCC3)nc(N3CCCC3)nc2c1 | -69.6%
6 | CCCCCCNS(=O)(=O)c1ccc(Cl)s1 | -12.9%
7 | O=C(c1cccc(Cl)c1)N1CCC(C(=O)N2CCN(Cc3ccccc3)CC2)CC1 | -56.2%
8 | COc1ccc(S(=O)(=O)N2CCC(C(=O)NCCC3=CCCCC3)CC2)cc1OC | -23.5%
9 | CC(C)n1c(N2CCN(CC(=O)NCc3cccs3)CC2)nc2ccccc21 | -60.8%
10 | COc1ccc(-c2cc(=O)c3cc(OC)c(OC)cc3[nH]2)cc1 | -5.83%
11 | COc1ccc(-c2cc(=O)oc3c(C)c(OC(C)C(=O)N4C[C@H]5C[C@@H](C4)c4cccc(=O)n4C5)ccc23)cc1 (stereo partly shown) | -47.2%
12 | NC(N)=N/N=C/c1ccc(OS(=O)(=O)c2ccccc2)cc1 | -55.6%
13 | CC(/C=N/Nc1nnc(C)c(=O)[nH]1)=C\c1ccccc1 | -10.5%
14 | CC(C)c1cc(C(=O)NCCc2ccccc2)no1 | -40.1%
15 | Cc1sc(NC(=O)CN(Cc2ccccc2)C(=O)C(C)C)c(C(N)=O)c1C | -0.293%
16 | Cl.OC(COc1ccc(Cl)cc1)CN1CCC(Cc2ccccc2)CC1 (stereo not shown) | -81.4%
17 | CN1CCN(C(CNC(=O)C(=O)Nc2ccc3c(c2)OCO3)c2ccc(F)cc2)CC1 (stereo not shown) | -44.3%
18 | COc1ccccc1N(CC(=O)NC1CCCC1)C(=O)CCC(=O)Nc1ccccn1 | 6.68%
19 | CO[C@@]1(NC(=O)C2SC(=C(C(N)=O)C(=O)O)S2)C(=O)N2C(C(=O)O)=C(CSc3nnnn3C)CS[C@@H]21 (stereo partly shown) | 13.6%
20 | COc1ccc(/C=N/NC(=O)Cc2csc(Nc3cccc(C(F)(F)F)c3)n2)cc1C | 10.7%
21 | CC[C@H]1CC2CN3CCc4c([nH]c5ccccc45)C(C(=O)OC)(C2)C13.Cl (stereo partly shown) | -2.97%
22 | COC(OC)c1ccc(C#N)c(SCc2ccccc2)n1 | 4.03%
23 | O=C1CCCc2ccccc2N1Cc1ccc(Cl)cc1Cl | -18.2%
24 | COc1ccc(NC(=O)COC(=O)c2ccc(NS(=O)(=O)/C=C/c3ccccc3)cc2)cc1 | 0.149%
25 | CC(C)[C@H](N)c1nnc(SCC(=O)c2ccc(Cl)cc2)o1.Cl | -14.2%
26 | COC(=O)Nc1ccc(S(=O)(=O)N2CCCc3ccccc32)cc1 | 8.63%
27 | Cc1ccc2c(c1)[C@@H]1CN(C)CC[C@@H]1N2S(=O)(=O)c1ccc(F)cc1.Cl | -29.1%
28 | Cc1cc(C)c(C)c(S(=O)(=O)N2CCN(c3ncnc4sc(C)c(C)c34)CC2)c1C | 8.21%
